An excerpt weighted towards active compounds, which were near 4.8% of everything screened.
SMARCA2 activ: increases SMARCA2 function in MMTV reporter cells; MG213 cells, MMTV-luciferase reporter, dexamethasone, overnight; hit rate 1% among 370,000; activation, % at 9.1 µM; in the data active = activation above about 7.8%;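 note: 0% = vehicle wells and 100% = reference activator wells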
hgDAF-12 ag: hgDAF-12 agonism, primary luciferase screen. HEK293 GAL4-hgDAF12 UAS-luciferase reporter, agonist luminescence; normalized to butyrate control. activation, % at 6.8 µM. hit rate 1.8% among 370,000;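 active = activation above a cutoff set at the mean of all screened compounds plus 3 SD, cut at about 10% in these data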;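 note: 0% = DMSO wells and 100% = sodium butyrate wells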
DAX1 inh-1: blocks DAX1 repression of SF-1 activated StAR promoter; HEK293T StAR-luciferase reporter, SF-1/DAX-1 repression relief; inhibition, % at 6.8 µM; hit rate 1.1% among 370,000;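 active = inhibition above the mean over all tested compounds plus 3 SD, cut at about 3.6% in these data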;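 note: 0% = DAX-1 cells with DMSO and 100% = cells lacking DAX-1 with DMSO; higher inhibition means more luminescence from relief of DAX-1 repression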
ssDAF-12 act: activators of S. stercoralis DAF-12 nuclear receptor. HEK293 ssDAF-12/GRIP1 lit1-tk-luc reporter, luminescence; % of 3 µM dafachronic acid response. activation, % at 6.8 µM. hit rate 1% among 370,000;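 active = activation above the mean over all tested compounds plus 3 SD, cut at about 0.9% in these data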;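 note: 0% = DMSO-only wells and 100% = 3 µM delta7-dafachronic acid wells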
hcDAF12 agonist: activators of H. contortus DAF-12 nuclear receptor | HEK293 hcDAF-12 lit1-tk-luc reporter, luminescence; 0% DMSO, 100% Δ7-dafachronic acid | hit rate 1.4% among 370,000 | activation, % at 6.8 µM;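 active = activation above the mean of all tested compounds plus 3 SD, cut at about 5.5% in these data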;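 note: 100% = response to 3 µM Δ7-dafachronic acid high control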
DAX1 inh-2: inhibits human nuclear receptor DAX1; HEK293 Gal4-DAX1 luciferase reporter, luminescence; hit rate 0.99% among 340,000; inhibition, % at 6.75 µM; P51843; AID 504766;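 active = inhibition above the mean over all tested compounds plus 3 SD, cut at about 4.2% in these data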;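 note: 0% = DAX1-transfected cells with DMSO and 100% = empty-vector control cells with DMSO; inhibition shows as a rise in luminescence from relieved DAX1 repression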
Target sequence (P51843 207-470 limits assumed): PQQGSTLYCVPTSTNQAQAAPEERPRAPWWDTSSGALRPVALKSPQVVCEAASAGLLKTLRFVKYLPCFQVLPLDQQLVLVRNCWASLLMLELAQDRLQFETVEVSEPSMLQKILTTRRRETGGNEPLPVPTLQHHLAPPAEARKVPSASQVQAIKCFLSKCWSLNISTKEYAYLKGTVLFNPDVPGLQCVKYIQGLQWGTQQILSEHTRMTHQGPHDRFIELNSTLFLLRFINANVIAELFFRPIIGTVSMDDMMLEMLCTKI
hgDAF12 conf: confirmation of H. glycines DAF-12 agonists | shares compounds with hgDAF-12 ag | HEK293 GAL4-hgDAF12 luciferase reporter, agonist mode; percent of butyrate response | activation, % at 6.8 µM | hit rate 80% among 3,300 | AID 743050;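 active = mean activation over triplicate wells above the hit cutoff derived from the earlier primary screen, cut at about 11% in these data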;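 note: 0% = DMSO low control and 100% = 2 mM sodium butyrate high control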
LXR ag 2: counter-screen for DAF-12 agonists: agonists of human LXR-beta | shares compounds with hgDAF-12 ag | HEK293 Gal4-LXR luciferase reporter, 24 h | activation, % at 6.8 µM | 3,300 tested, under 10 active | AID 743051;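 active = mean activation of the triplicate above a set limit carried over from the primary screen, none filed active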
Target sequence (P55055 whole entry, looked up, the tested form may be a part): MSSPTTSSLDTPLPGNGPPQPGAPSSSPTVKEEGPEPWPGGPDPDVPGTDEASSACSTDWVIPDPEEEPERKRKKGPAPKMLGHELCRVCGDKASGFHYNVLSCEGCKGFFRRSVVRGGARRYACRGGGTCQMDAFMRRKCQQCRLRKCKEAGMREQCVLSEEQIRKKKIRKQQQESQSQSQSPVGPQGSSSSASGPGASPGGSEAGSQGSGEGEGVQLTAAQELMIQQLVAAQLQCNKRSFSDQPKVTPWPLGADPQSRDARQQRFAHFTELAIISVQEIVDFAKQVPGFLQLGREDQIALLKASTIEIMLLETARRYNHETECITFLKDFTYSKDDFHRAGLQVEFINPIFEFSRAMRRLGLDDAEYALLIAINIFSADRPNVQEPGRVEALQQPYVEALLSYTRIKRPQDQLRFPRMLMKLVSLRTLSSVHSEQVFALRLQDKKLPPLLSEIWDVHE
Numbers without * were called inactive; nt = no result given.

SMILES	SMARCA2 activ	hgDAF-12 ag	DAX1 inh-1	ssDAF-12 act	hcDAF12 agonist	DAX1 inh-2	hgDAF12 conf	LXR ag 2
N#Cc1ccc(C(=O)Nc2nc3ccccc3[nH]2)cc1	6.4	16.0*	2.1	0.3	2.3	0.1	11.3*	0.7
Cc1cc(SCC(=O)O)nc2ccccc12	0.1	-0.3	-0.3	-0.5	-0.4	-0.9	nt	nt
Cc1ccc(-c2cc(C(=O)Nc3cccnc3)[nH]n2)c(O)c1C	5.2	14.2*	1.1	-1.5	1.4	5.7*	16.4*	0.5
CC(=O)Nc1cccc(C(=O)N2CCN(S(=O)(=O)Cc3ccccc3)CC2)c1	5.5	2.5	-0.5	-1.3	-0.7	0.0	nt	nt
C[C@H](CO)N1C[C@H](C)[C@@H](CN(C)Cc2ccccc2)Oc2ccc(NC(=O)CCCCCC(=O)Nc3ccccc3N)cc2C1=O	-1.3	15.8*	1.8	-0.9	2.5	2.8	9.0	0.0
Cc1nc2cc(NC(=O)Nc3cccc4ccccc34)ccc2n1C	6.5	17.8*	3.5	0.5	1.5	2.3	12.3*	0.7
COc1ccc(Cc2nc3ccc(C(=O)NC(C)C)cc3o2)cc1	4.6	3.3	-0.4	0.1	0.4	2.1	nt	nt
C[C@H](CCCCC1(C)OCCO1)CCC(=O)N(c1ccccc1)c1ccccc1	-4.0	0.4	-1.6	-0.8	-1.9	nt	nt	nt
Cc1ccc(-c2nc3cccnc3s2)cc1NS(C)(=O)=O	3.0	14.2*	2.8	-0.1	6.4*	1.2	7.3	0.3
C/C(=N\NC(=O)c1ccc(NS(=O)(=O)c2cccs2)cc1)c1cccs1	-4.3	0.2	0.5	-1.0	0.1	0.0	nt	nt
Cc1occc1C(=O)N/N=C/c1ccc2c(c1)OCO2	1.6	15.7*	3.5	0.2	5.7*	-0.7	21.4*	0.9
COc1ccc(/C=C/C2=CCN(Cc3ccc(OC)cc3)CC2)cc1	-6.3	-0.5	-0.4	-2.2	-1.2	nt	nt	nt
COCCN(CC1CCCN(C2Cc3ccccc3C2)C1)C(=O)c1cccs1 (stereo not given)	3.8	0.4	0.7	-0.6	3.6	0.0	nt	nt
CC(=O)/C=C(\C)Nc1ccc(-c2cnc(-c3ccccc3)o2)cc1	5.8	17.8*	4.0*	0.6	6.2*	3.8	13.1*	0.8
CC12CCC(C(=O)Nc3nc4ccccc4s3)(OC1=O)C2(C)C (stereo not given)	0.4	13.3*	1.0	0.3	3.0	-0.4	4.8	0.1
CCOc1cc(C(=O)N(CC)CC(=O)Nc2ccc3c(c2)OCCO3)ccc1OC	-3.2	0.7	-1.8	-1.6	-1.6	-0.2	nt	nt
COC(=O)c1cc2n(n1)CCN(Cc1ccccc1Cl)C2=O	-0.1	-0.1	-0.1	-1.3	-0.3	0.8	nt	nt
O=C(Nc1ccccc1)c1cc(C2CCCN(C(=O)c3cccs3)C2)on1 (stereo not given)	4.2	14.2*	3.3	-1.1	3.5	nt	13.0*	0.4
C/C(CC(=O)Nc1c(C)cc(C)cc1C)=N\NC(=O)OC(C)(C)C	3.7	13.4*	1.3	-0.3	0.9	3.2	0.7	0.0
O=C1CCC[C@H]2Cc3nc4cccc(Cl)c4cc3C[C@]23CCCN13	nt	2.3	nt	-1.4	-2.5	nt	nt	nt
Cc1nc([N+](=O)[O-])c(C(=O)OCc2ccccc2C#N)n1C	6.3	0.1	0.3	-1.6	-0.8	-0.2	nt	nt
Cc1ccc(S(=O)(=O)N2CCN(C3CC(=O)N(c4ccc(F)cc4)C3=O)CC2)cc1C (stereo not given)	-3.1	1.2	-2.1	-1.4	0.4	1.1	nt	nt
COc1cccc2c1C(=O)c1c(O)c3c(c(O)c1C2=O)CC(O)(C(C)=O)CC3OC1CC(N(C)C)C(O)C(C)O1 (stereo not given)	-10.8	-11.2	-9.6	-2.8	-4.5	-6.5	nt	nt
COc1ccc(CCCN2CCC(CN3C(=S)NC[C@@H]3Cc3ccccc3)CC2)cc1OC	-0.1	2.1	-0.5	-1.2	-1.4	1.1	nt	nt
Cc1ccc(-c2nnc(SCC#CCOC(=O)c3cccs3)o2)cc1	0.0	3.2	0.1	-0.9	0.6	-0.8	nt	nt
SMILES	SMARCA2 activ	hgDAF-12 ag	DAX1 inh-1	ssDAF-12 act	hcDAF12 agonist	DAX1 inh-2	hgDAF12 conf	LXR ag 2
COC1=CC(=O)OC(c2ccc(C#N)cc2)C1 (stereo not given)	-4.0	2.6	-2.2	-0.3	-0.2	nt	nt	nt
C(=N\NC1=Nc2cccc3cccc1c23)/c1cccnc1	2.5	16.5*	0.1	-0.2	5.1	1.9	11.3*	0.4
O=C(c1ccc(Cl)cc1)c1coc2ccc(O)cc12	6.1	17.5*	3.5	-0.1	3.1	3.2	18.4*	1.0
O=C(Nc1ccccc1)Nc1ccccc1Br	3.6	19.3*	4.1*	-0.1	5.2	0.6	7.2	0.4
O=C(/C=C/c1ccc2c(c1)OCO2)Nc1ccc(Cl)cn1	4.4	14.7*	4.3*	-0.5	2.6	0.3	13.2*	0.9
C#CC1(O)C2C=C(OC)C(=O)C1C(c1ccccc1)C2C (stereo not given)	-3.5	5.4	0.6	-0.9	-0.1	nt	nt	nt
COC(=O)c1ccn(Cc2ccccc2Cl)n1	5.2	13.8*	3.2	-1.1	0.8	1.3	8.8	0.3
O=C(Nc1cnc2ccccc2c1)C1COc2ccccc2O1 (stereo not given)	2.1	14.3*	1.9	0.0	3.3	1.8	8.3	0.5
CN(C)/C=N/C(=S)Nc1ccc(Cl)cc1	2.3	13.9*	0.9	-0.9	0.8	1.8	10.9*	0.3
O=C(N/N=C/C(Cl)=C\c1ccccc1)c1cccs1	1.9	17.9*	2.2	1.4*	4.5	2.6	15.8*	0.6
C#CC1(NC(=S)Nc2cccc(OC)c2)CCCCC1	-2.7	14.8*	0.7	0.2	1.7	1.6	0.8	0.0
N#C/C(=C\c1ccc(O)c([N+](=O)[O-])c1)c1nc2ccccc2s1	1.8	2.0	0.2	-1.1	2.8	-0.6	nt	nt
COc1cc(OC)c(OC)cc1CNC(=O)c1cccc(S(=O)(=O)N2CCc3ccccc3C2)c1	-7.2	-1.8	-3.9	-1.6	-1.4	-4.1	nt	nt
CC1=NN(C(=O)c2ccc(C)o2)C(O)(c2ccccc2)C1 (stereo not given)	3.0	16.6*	3.9*	-0.3	3.9	2.0	-0.8	0.0
CCc1ccc(NC(=O)c2cnccn2)cc1	1.6	14.8*	2.6	0.7	3.2	2.7	12.9*	0.9
Cc1ccc(/C=N/N2CCN(Cc3ccccc3)CC2)s1	-0.8	2.8	0.5	-0.7	2.2	1.9	nt	nt
Cc1c(NC(=O)c2ccc(C(C)(C)C)cc2)cccc1[N+](=O)[O-]	1.8	13.5*	1.0	-0.7	-0.1	1.5	7.0	0.2
CS/C(N)=N/N=C/c1c(O)ccc2ccccc12	1.6	19.2*	2.0	1.0*	4.6	0.4	13.1*	0.3
COc1ccc(-c2cn3nc(SCC(=O)NC4CCCCC4)ccc3n2)cc1	6.4	14.9*	2.1	0.1	3.8	1.6	15.1*	0.8
N/C(=N\OC(=O)COc1cc(Cl)c(Cl)cc1Cl)c1ccccn1	4.2	13.6*	3.5	-1.0	0.5	nt	12.3*	0.6

From PubChem BioAssay
